Experimental data published in PubChem BioAssay AID743262 (National Center for Advancing Translational Sciences (NCATS), 2014).
Among all 1,300 compounds or so, about 25 (2%) were called active. Another 9% or so got no clear call; they are omitted. Calls come from the whole dose curve; as a rule, active = well fitted activation curve with a large enough effect; inconclusive = small, poorly fitted or top-dose-only effect; inactive = flat fitted curve, though single readings scatter. Shown is part of a subset that was picked to be rich in actives.

Molecular target: Glucagon-like peptide 1 receptor (Homo sapiens) (UniProt P43220)
Experiment: qHTS of GLP-1 Receptor Agonists: Hit Validation; for activation: % of control where 0% means no effect
Settings: HEK293 GLP-1R, cAMP-response luciferase, 4-6 h; series mostly up to 46.1 µM; activation: at the top concentration
Text: The overall goal of this project was to develop a novel assay for discovering small molecule ligands for class B1 G protein-coupled receptors (GPCRs). Very few agonists (or inverse agonists) with generally weak activity for this entire group of physiologically important receptors are known to date. To establish proof-of-principle that this critical bottleneck can be overcome with a suitable screening approach, our studies focused on the class B1 receptor for glucagon-like peptide-1 (GLP-1R), a potential therapeutic target for diabetes and neurodegenerative disease. The assay was developed in a "mix and measure" format using a cell-based functional readout. Toward this goal, stably transfected HEK293 cell clones were established that co-express (i) a cAMP-responsive luciferase reporter gene, and (ii) GLP-1Rs that upon ligand interaction either stimulate (agonists) or inhibit (inverse agonists) luciferase activity. In different cell lines to be used for screening, expressed GLP-1Rs are specifically optimized for high sensitivity detection of either weak agonists (hypersensitive receptor) or inverse agonists (constitutively active receptor mutant). In addition, control cell lines were developed that express either the cAMP-responsive reporter gene without recombinant GLP-1Rs (enabling initial exclusion of GLP-1R independent effects of candidate probes), or the reporter gene together with wild type GLP-1Rs (for confirmation of probe activity at this receptor), or the reporter gene in combination with the constitutively active orphan receptor GPR119 (enabling initial exclusion of GLP-1R independent inhibitory effects of candidate inverse agonists). To that end, this assay was optimized for 1536-well format and screened against the MLSMR. NIH Molecular Libraries Probe Production Network [MLPCN] NIH Chemical Genomics Center [NCGC] Grant: NS064851 PI Name: Martin Beinborn, Tufts Medical Center
In a white solid 1536-well plate, 6 uL of cells are dispensed in DMEM without phenol red, 10% Nu serum, and 1% pen-strep medium. The plates are then incubated for 12 hours at 37 deg C at 5% CO2 before 23 nL of compounds are added. After a 4-6 hr incubation at37 deg C and 5% CO2, 3 uL of detection reagent are added and after a 12 min incubation at RT, a luminescent read is obtained on the ViewLux.
Potency is the fitted concentration of half-maximal effect.

Glucagon-like peptide 1 receptor (Homo sapiens), sequence (P43220 whole entry, looked up): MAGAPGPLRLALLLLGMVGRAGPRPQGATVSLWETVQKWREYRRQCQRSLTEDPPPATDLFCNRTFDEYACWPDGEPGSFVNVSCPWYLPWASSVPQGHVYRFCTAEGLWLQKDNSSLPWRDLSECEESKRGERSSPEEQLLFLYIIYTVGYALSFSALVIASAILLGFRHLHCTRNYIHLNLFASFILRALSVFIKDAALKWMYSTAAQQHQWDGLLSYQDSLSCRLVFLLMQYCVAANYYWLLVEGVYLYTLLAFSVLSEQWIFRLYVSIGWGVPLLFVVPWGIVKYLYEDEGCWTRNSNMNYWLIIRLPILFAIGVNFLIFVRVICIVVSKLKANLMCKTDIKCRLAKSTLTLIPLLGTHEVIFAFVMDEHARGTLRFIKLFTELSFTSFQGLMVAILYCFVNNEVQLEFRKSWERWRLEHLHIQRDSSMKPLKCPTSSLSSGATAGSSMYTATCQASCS

activation, inactive:
COc1cc(-c2nc(Cc3ccccc3Cl)no2)cc(OC)c1OC 4.3%
CCOc1ccc(CCNC(=O)c2ccc3ccccc3n2)cc1OCC 2.41%
C=CCN1N=C(c2ccc(Cl)s2)CSC1=O 4.36%
COc1ccccc1Nc1nc(Cl)nc(Nc2ccccc2OC)n1 7.81%
CCN(CC)c1ncnc2c1cnn2Cc1ccc(C)cc1 17.3%
CC(=O)c1oc2ccccc2c1NC(=O)CN1CCCCC1 2.43%
CC1(c2ccccc2)NC(=O)N(CC(=O)NNC(=O)c2ccccc2F)C1=O (stereo unspecified) -0.706%
COc1ccc(-c2csc(C(C)(NC(C)=O)c3ccccc3)n2)cc1 (stereo unspecified) 5.87%
CC(=O)Nc1nc(CC(C)C)cc2c1c(=O)oc1ccccc12 -0.314%
COC(=O)CSc1ncnc2scc(-c3ccccc3)c12 8.75%
COC(=O)c1ccc(CSc2nnc3nc(C)cc(C)n23)cc1 7.79%
COc1cc(SC)ccc1C(=O)OCc1nc2ccsc2c(=O)[nH]1 3.67%
CSc1ncccc1C(=O)OCc1c(F)cccc1Cl 5.02%
CCCn1c2ccc(F)cc2c2nnc(SCCN3CCOCC3)nc21 10.9%
COC(=O)CCSCC(=O)N1N=C(c2ccc(OC)cc2)CC1c1cccc(OC)c1OC (stereo unspecified) 3.02%
CCc1cc2c(-c3ccccc3)cc(=O)oc2c(CN2CCOCC2)c1O 4.04%
COc1ccc(-c2nn3c(COc4ccccc4)nnc3s2)cc1OC 28.5%
COc1ccc(/C=N/n2c(-c3ccc(C)cc3)n[nH]c2=S)cc1OC 22.8%
COc1ccc(C(C)=O)cc1COC(=O)c1ccc2c(c1)OCCO2 9.84%
Cc1ccc(-c2cc(NC=O)c3ncc(-c4cnn(C)c4)n3c2)cc1 22%
N#Cc1nc(-c2cccs2)oc1NCc1ccco1 0.479%
CCCCn1c(=NC(=O)c2cccnc2)c(C(=O)OCC)cc2c(=O)n3ccccc3nc21 7.86%
CCN=C1S/C(=C\c2cn(CC)c3ccccc23)C(=O)N1CC 26.8%
O=C1CN(c2nc(-c3cccnc3)nc3sc4c(c23)CCCC4)CCN1 26.3%
Cc1ccc(NC(=O)Nc2ccc([N+](=O)[O-])cc2)nc1 -0.803%
CCc1ccc(C(=O)COC(=O)c2cc([N+](=O)[O-])ccc2NCCO)cc1 11%
CCOC(=O)c1c(C)n(-c2ccccc2)c2ccc(OCCN(C)C)cc12 1.98%
Cc1ccnc(NC(=O)C23CC4CC(CC(C4)C2)C3)c1 -0.29%
COc1cccc(-c2cnc3c(NC=O)cc(-c4ccc(N(C)C)cc4)cn23)c1 27.5%
COc1cccc(OC)c1C(=O)Nc1ccc(C(=O)c2ccncc2)cc1 -0.423%
COC(=O)c1ccc2c(=O)[nH]c(COC(=O)c3[nH]c(C)c(C(C)=O)c3C)nc2c1 -0.418%
Cc1ccccc1Nc1nc(N)nc(-c2oc3ccccc3c2C)n1 23.8%
CC1CCN(CCCNC(=O)c2cc3c(Cl)nc4ccccc4c3s2)CC1 4.09%
COC(=O)c1ccc(Cn2nc(-c3cc(C)ccc3C)ccc2=O)cc1 1.3%
CC(=O)c1ccc(-c2cnc3c(NC=O)cc(-c4ccccc4Oc4ccccc4)cn23)cc1 18.1%
Cc1c(C)n(Cc2ccccc2)c2ncnc(NCCO)c12 -0.311%
CCc1ccc(C(=O)COC(=O)c2cc([N+](=O)[O-])ccc2N2CCOCC2)cc1 14.8%
Oc1ccccc1/C=N/N1CCN(c2ccccn2)CC1 -0.352%
COc1ccc(NC(=O)c2cccnc2)cc1OCC(C)C 0.0143%
COc1cc2c(cc1OC)CN(C(=O)c1ccc(N3CCCC3)c([N+](=O)[O-])c1)CC2 4.86%
Cc1nc(N2CCOCC2)c2c(C)c(C(=O)Nc3ccccc3C(F)(F)F)sc2n1 5.01%
CCCOc1ccc2c(=O)c(-c3cc(C(=O)OC)oc3C)c(C)oc2c1 0.445%
CCOC(=O)c1sc2nc(OCc3cccnc3)cc(C)c2c1N 9.79%
COc1cc2c(cc1OC)/C(=C/C(=O)N1CCOCC1)NC(C)(C)C2 12.9%
CCOC(=O)C1CCCN(C2=NC(=O)/C(=C/c3ccc(O)c(OCC)c3)S2)C1 (stereo unspecified) 11.7%
Cc1cccc(-c2nc(C#N)c(N3CCCCCC3)o2)c1 10.5%
Cc1cc(C)n(-c2nnc3n2N=C(c2c[nH]c4ccccc24)CS3)n1 6.87%
OC(CNCc1cccc(Br)c1)c1ccccc1 (stereo unspecified) 11.8%
CCOC(=O)c1c(C)[nH]c2cc(Br)c(O)cc12 11.9%
CC(OC(=O)c1ccc2ncsc2c1)C(=O)NC1CCCCC1C (stereo unspecified) 2.27%
COC(=O)Cc1c(C)c2ccc(OCc3nn[nH]n3)cc2oc1=O -0.628%
O=C(OCc1csc(-c2ccccc2)n1)c1ccccc1O 2.2%
COc1ccc(CCN(C)C(=O)CCc2nnc(-c3ccccc3)o2)cc1OC -0.272%
Cc1ccc(CNc2cc(-c3nn4c(C)nnc4s3)ccc2C)s1 16.4%
c1coc(Cn2c(-c3ccco3)nc3ccccc32)c1 -0.487%
Cc1nn(C)cc1CNC(=O)c1cnn2c(C(F)F)cc(C3CC3)nc12 10.2%
COc1cc2c(cc1OC)C1=C(C#N)CCC(=NC(=O)c3ccc(Cl)cc3)N1CC2 14.6%
COc1ccc(C(=O)NCC2(c3ccc(OC)c(OC)c3)CCCC2)cc1OC 14.5%
COc1ccc(-c2cc(C3CC3)nc(N)c2C#N)cc1 3.1%
CC(=O)Nc1cc(-c2ccccc2Cl)cn2c(-c3ccc(S(C)(=O)=O)cc3)cnc12 26.3%
COc1ccc(-c2nnc(OCc3nc4ccccc4n3C)c3ccccc23)cc1 18.7%
CN(C)c1ncnc2sc(-c3ccccc3)cc12 18.2%
COc1ccc(-c2nc(C#N)c(NCc3ccc(C)cc3)o2)cc1OC 26.6%
CCc1nc(SCCO)c2oc3ccccc3c2n1 3.96%

Potency, active:
COc1ccc(C2=Nn3c(nnc3-c3ccccc3OC)SC2)cc1OC 5.8 µM
COCCNc1nc(Nc2ccc(C)cc2C)c2sccc2n1 9.2 µM
OC(c1ccccc1)c1nc(-c2csc3ccccc23)cs1 (stereo unspecified) 7.31 µM
COc1ccc(-c2cnc3c(NC=O)cc(-c4ccccc4OC)cn23)cc1OC 8.2 µM
Nc1nnc(-c2cn(-c3ccccc3)nc2-c2ccccc2)o1 5.17 µM
CCN(CC)CC(=O)Nc1scc2c1c(=O)oc1ccccc12 8.2 µM
CCn1nc(NC(=O)c2cccnc2)c2cc3ccccc3nc21 20.6 µM
